# The whole screen tested about 69,000 compounds, of which about 50 (0.07%) showed an effect of 50% or more. Shown is part of a subset that was picked to be rich in strong results.
# Target: Lysine--tRNA ligase (Plasmodium falciparum (isolate 3D7)) (UniProt Q8IDJ8)
# Test: Pf-KRS-1 (Lysyl-RNA Synthetase-1, KRS-1, cytosolic KRS) from Plasmodium falciparum. Inhibitor assay, 384 well plate, luminescence read.
# Type: functional
# Parameters: scale not given: in the data most compounds retested in dose-response had high values
# Conditions: 30 µM
# Lysine--tRNA ligase (Plasmodium falciparum (isolate 3D7)), sequence (Q8IDJ8 1-583): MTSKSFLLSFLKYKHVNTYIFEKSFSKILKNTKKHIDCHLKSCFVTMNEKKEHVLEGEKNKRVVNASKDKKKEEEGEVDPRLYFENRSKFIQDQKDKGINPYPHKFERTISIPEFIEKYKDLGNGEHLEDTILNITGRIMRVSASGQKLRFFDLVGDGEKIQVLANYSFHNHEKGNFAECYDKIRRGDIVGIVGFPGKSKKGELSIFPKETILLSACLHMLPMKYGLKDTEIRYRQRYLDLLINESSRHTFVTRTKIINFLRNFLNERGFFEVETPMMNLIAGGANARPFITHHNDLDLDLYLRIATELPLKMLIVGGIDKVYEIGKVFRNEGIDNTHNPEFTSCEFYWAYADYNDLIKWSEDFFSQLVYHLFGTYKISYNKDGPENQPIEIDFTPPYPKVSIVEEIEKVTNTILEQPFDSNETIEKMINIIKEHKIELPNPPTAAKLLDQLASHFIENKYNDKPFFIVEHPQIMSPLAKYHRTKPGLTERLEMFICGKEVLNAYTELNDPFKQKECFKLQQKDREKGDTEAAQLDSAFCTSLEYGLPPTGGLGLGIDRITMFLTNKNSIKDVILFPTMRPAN
row,SMILES,Percent Effect [%]
1,Cc1cc(CN2C[C@@H]3CN(Cc4ccsc4)CCO[C@@H]3C2)no1,3.95
2,Cn1nc2c(cc1=O)CN(Cc1nc(C(C)(C)C)no1)CC2,70.1
3,Cn1cc(NC(=O)N2CCC2c2ccccc2)ccc1=O (stereo unspecified),20.1
4,CCOc1cccc(C2CC(=O)NCc3nc(N4CCCC4)sc32)c1 (stereo unspecified),1.45
5,O=C(c1ccc(=O)[nH]n1)N1CCCC1C1CCCC1 (stereo unspecified),9.62
6,Cn1cc(C(C)(O)CNc2ccc(Cl)c(C#N)n2)cn1 (stereo unspecified),18.4
7,CSCC[C@H]1CN2CCC[C@H]2CN1Cc1coc2ccc(C)cc2c1=O,-1.05
8,COCC(=O)N1C[C@@H](OCc2ccncc2)[C@@H]2OCCC[C@@H]21,0.763
9,CC(C)C(=O)N1CCN(C(=O)c2cc(C(C)C)no2)[C@H]2CS(=O)(=O)C[C@H]21,2.34
10,Cc1noc(C)c1CN1CCO[C@H]2CN(CC3CC3)C[C@H]21,2.54
11,O=C([C@@H]1CCO[C@@H]2CCN(Cc3ccc(F)cc3)C[C@H]21)N1CCCCO1,4.98
12,OC1CN(c2nc3c(C(F)(F)F)cccc3s2)C1,-2.21
13,O=C([C@H]1CCS(=O)(=O)[C@@H]2CN(Cc3ccc(F)cc3)C[C@H]12)N1CCCC1,7.12
14,O=c1[nH]c2c(c(=O)n1C1CCCCC1)CCC2Nc1ccccc1 (stereo unspecified),24.4
15,O=c1c(CN2CCOCC2)coc2ccc(Cl)cc12,28.3
16,COc1cccc(-c2ncc(CN3C[C@@H]4CC[C@H](C3)N(C)C4=O)s2)c1,-4.12
17,COc1ccc(OC)c(C2CCN(CC(C)(C)N3CCOCC3)C2)c1 (stereo unspecified),1.11
18,CNc1nc2c(s1)C(c1c(Cl)cccc1Cl)CC(=O)N2 (stereo unspecified),35.2
19,CO[C@H]1CC[C@H]2[C@H]1OCCN2Cc1ccc(F)c(F)c1,-6.11
20,Cc1ccc(S(=O)(=O)N2C[C@@H]3CCN[C@@H]3C2)cc1,2.57
21,COCCN1C(=O)[C@H]2CC[C@@H]1CN(S(=O)(=O)c1ccc(OC)cc1)C2,5.86
22,CCn1ncnc1C1CC(=O)NCc2nc(N3CCCC3)sc21 (stereo unspecified),2.27
23,O=C(NCc1ccoc1)Nc1ccc(CN2CCOC2=O)cc1,2.38

row,SMILES,Percent Effect [%]
1,CNC(=O)[C@@H]1COC[C@H]2CN(C(=O)COc3ccccc3)C[C@H]21,5.31
2,CC(C)=CCN1C(=O)[C@H]2CC[C@@H]1CN(C(=O)CCc1n[nH]c(C)c1C)C2,-4.7
3,COC(=O)c1ccc2ccn(CC3CCCCO3)c(=O)c2c1 (stereo unspecified),78.6
4,O=c1[nH]c2c(c(=O)n1C1CCCCC1)CCC2Nc1ccccc1Cl (stereo unspecified),61.5
5,O=C([C@H]1CN(Cc2cccnc2)C[C@H]2OCC[C@@H]12)N1CCCO1,2.79
6,CO[C@H]1CCN(C2CCC2)[C@@H]2CN(Cc3ccncc3)C[C@H]12,3
7,CC(C)SCCn1ccc2[nH]c(=O)c(C#N)cc2c1=O,48.5
8,COc1cccc(CNCc2ccnc(N3CCOCC3)c2)c1OC,5.86
9,CN1C(=O)CO[C@H]2CCN(C(=O)Cc3ccc4c(c3)CCCC4)CC[C@@H]21,0.27
10,CCCn1cc(NC(=O)c2ccc(S(=O)(=O)CC)cc2)ccc1=O,78.9
11,O=C(CC1CCCC1)N1C[C@@H]2CCN(c3cccnc3)C[C@@H]2C1,1.75
12,Cc1ncsc1CN1C[C@H](C(=O)N2CCCO2)[C@@H]2CCO[C@@H]2C1,0.217
13,COc1ccc(C2CC(=O)NCc3nc(N(C)C)sc32)c(O)c1 (stereo unspecified),1.01
14,O=C(c1cccnc1)N1C[C@H]2CN(Cc3cccc(F)c3)C(=O)[C@H]2C1,7.87
15,COc1ccc(CC(=O)N2CC[C@@H]3CN(C)S(=O)(=O)[C@@H]3CC2)cc1,3.63
16,COc1cccc(CN2C[C@@H]3COC[C@]3(CNC(=O)C3CC3)C2)c1,4.5
17,Cc1c(Cl)cccc1S(=O)(=O)N1C[C@@H]2CC[C@H](C1)N(C)C2=O,3.71
18,CO[C@H]1CC[C@H]2[C@H]1OCCN2C(=O)CC1=CCCCC1,18.1
19,O=C(NCC1CC1)[C@@H]1CC[C@@H]2[C@@H](CCN2Cc2ccco2)O1,-0.532
20,O=C(c1ccco1)N1CC[C@@H]2O[C@H](COCC3CCOCC3)CC[C@@H]21,0.363
21,Cc1noc([C@H]2CC[C@@H]3[C@@H](CCN3S(C)(=O)=O)O2)n1,4.83
22,CN1[C@H](CN2CCCC2)C[C@@H]2CN(C(=O)Cc3cccs3)CC[C@@H]21,-1.4
23,COc1ccc(C2CC(=O)Nc3c2cnn3C)cc1 (stereo unspecified),-3.99

row,SMILES,Percent Effect [%]
1,COCCN1C[C@H]2CN(Cc3cccc(OC)c3)CCN2C1=O,8.64
2,CC(CCc1ccccc1)NC(=O)Nc1cnn(CC(N)=O)c1 (stereo unspecified),2.54
3,c1cnc(N2CC[C@@H]3CN(Cc4ccncc4)CCO[C@@H]3C2)nc1,4.97
4,CCn1nc2c(cc1=O)CN(CC1CCCCO1)CC2 (stereo unspecified),-3.92
5,CN1C[C@@H]2CC[C@H](CC1=O)N2C(=O)c1ccc(-c2ccccc2)[nH]c1=O,16.3
6,CCOCC1CN(Cc2ccc(OC)cc2)Cc2nn(CC3CC3)cc21 (stereo unspecified),60.3
7,CO[C@H]1CN(CC2CCOCC2)[C@@H]2CCCO[C@H]12,3.3
8,O=C(c1cnc2[nH]c(=O)[nH]c(=O)c2c1)N1CCCC1C1CCCCC1 (stereo unspecified),2.68
9,N#Cc1cc2c(=O)n(CC(O)C(F)(F)F)ccc2[nH]c1=O (stereo unspecified),27.3
10,CCOCC(=O)N1CC[C@@H]2O[C@@H](C)C[C@H]2C1,2.15
11,CCCN(CCc1cccc(F)c1)c1ccc2nnnn2n1,10.9
12,Cc1ccc(-c2noc(CN3CCc4nn(C)c(=O)cc4C3)n2)cc1,1.64
13,Cn1ncc2c1NC(=O)CC2c1ccccc1Br (stereo unspecified),1.2
14,CCCN(C(=O)c1ccncc1)c1nc2c(s1)CCc1c-2cnn1C,16.2
15,COc1ncccc1C(=O)N1C[C@@H]2COC[C@]2(CN(C)C)C1,-2.56
16,CC/C=C(\C)CN1CCC(CNC(=O)c2c[nH]c(=O)c(Cl)c2)C1 (stereo unspecified),-1.78
17,COc1ccccc1C1CC(=O)Nc2c1c(=O)[nH]n2C1CCCC1 (stereo unspecified),5.39
18,COc1ccc(CNC(=O)Nc2ccc(=O)n(C)c2)cc1,77.6
19,CCCn1cc(NC(=O)c2ccc(N(C)CC)cc2)ccc1=O,6.21
20,CCOCC1CN(Cc2ccc(F)cc2)Cc2nn(CC3CC3)cc21 (stereo unspecified),3.6
21,Cn1ccnc1NC[C@@H]1CCC[C@@H]2CN(CC3CC3)C[C@@H]21,9.69
22,O=C(N1CCCO1)[C@@]12CCO[C@@H]1CCN(Cc1cccnc1)C2,0.613
23,Cc1cccc(CN2C[C@H](NS(C)(=O)=O)[C@@H]3OCCC[C@@H]32)n1,0.332

row,SMILES,Percent Effect [%]
1,COc1ccc(OC)c(C2SCC(=O)Nc3n[nH]cc32)c1 (stereo unspecified),4.67
2,Cn1cc(NC(=O)N2CCC(c3ccccc3)CC2)ccc1=O,45.4
3,CNc1nc2c(s1)C(c1ccccc1F)CC(=O)N2 (stereo unspecified),79.2
4,CNc1nc2c(s1)C(c1ccc(Cl)cc1Cl)CC(=O)N2 (stereo unspecified),47.4
5,c1ncc2c(n1)CN(CC1CCCCO1)CC2 (stereo unspecified),84.6
6,Cc1cccc(-c2noc(CN3CCc4nn(C)c(=O)cc4C3)n2)c1,68.9
7,O=C1CC[C@]2(CC[C@@H](NCc3ccc4c(c3)OCO4)CC2)N1,-2.96
8,Cn1cc(NC(=O)NCc2ccoc2)ccc1=O,58.5
9,Cn1cc(NC(=O)CCc2ccsc2)ccc1=O,7.87
10,COCCN(C(=O)c1cnccn1)c1nc2c(s1)CCc1c-2cnn1C,8.73
11,CC(O)CCn1ccc2[nH]c(=O)c(C#N)cc2c1=O (stereo unspecified),58.6
12,N#Cc1cc2c(=O)n(CC(O)Cc3ccccc3)ccc2[nH]c1=O (stereo unspecified),4.36
13,COc1ccccc1C1CC(=O)Nc2c1c(=O)[nH]n2C(C)C (stereo unspecified),-1.35
14,Cc1noc(C)c1CN1CC[C@H]2[C@H]1CCN2CC1CCOCC1,59
15,CNC(=O)N1CC[C@H]2N(C)CC[C@@]2(C(=O)N2CCOCC2)CC1,5.59
16,CC(O)(CNc1ccc(Cl)c(C#N)n1)c1ccsc1 (stereo unspecified),59
17,Cc1nnc(NC(=O)NCc2ccoc2)s1,0.941
18,O=C1CO[C@@H]2CN(Cc3nccs3)C[C@H]2N1Cc1ccncc1,3.56
19,Cc1cccc(CN2C[C@@H]3OCCN(S(=O)(=O)N(C)C)[C@@H]3C2)c1,2.13
20,O=c1c(CN2CC3CCCN3C[C@@H]2CCO)coc2ccc(Cl)cc12 (stereo partly specified),0.683
21,Cn1nc2c(cc1=O)CN(CC1CCCCO1)CC2 (stereo unspecified),50.5
22,Cc1cc(CN2CCc3cncnc3C2)no1,8.95
23,Cc1cccc(S(=O)(=O)N2CC[C@H]3[C@H]2CCN3c2ncccn2)c1,1.51

row,SMILES,Percent Effect [%]
1,Cc1ncsc1CN1C[C@H]2OCC[C@H]2[C@H](C(=O)NCC2CC2)C1,0.98
2,c1ccc(CO[C@@H]2CN(Cc3ccoc3)[C@@H]3COC[C@@H]32)nc1,-0.514
3,COc1cccc(C2CC(=O)Nc3nc(N)sc32)c1OC (stereo unspecified),62.7
4,Cc1cc(=O)n(C)cc1NC(=O)Cc1ccc(C(F)(F)F)cc1,1.6
5,COc1cccc(CNc2nc(N3CCOCC3)ns2)c1OC,-2.52
6,Cc1cccc(NC2CCc3c2[nH]c(=O)n(C2CCCCC2)c3=O)c1C (stereo unspecified),32.2
7,CC(C)C1CCCN1C(=O)Nc1ccc(=O)n(C)c1 (stereo unspecified),81
8,CCC(=O)N1CC[C@H]2C(=O)N(Cc3ccc(OC)cc3)CCO[C@H]2C1,4.55
9,CC1CCC(N2Cc3nc(N)ncc3C2=O)CC1 (stereo unspecified),73.8
10,CC(NC(=O)C1=NN(C)C(=O)CC1)c1ccc(Cl)cc1Cl (stereo unspecified),57.8
11,CN(Cc1ccsc1)C(=O)Nc1ccc(=O)n(C)c1,28.4
12,CCN(Cc1cccc(F)c1)c1ccc2nnnn2n1,50.8
13,Cc1noc([C@]23COC[C@H]2CN(C(C)C)C3)n1,2.71
14,CCCOC(C)Cn1ccc2[nH]c(=O)c(C#N)cc2c1=O (stereo unspecified),61.2
15,CCCN1CCN(C(=O)c2cc3ccccc3cn2)[C@H]2CS(=O)(=O)C[C@H]21,4.93
16,CCCn1cc(NC(=O)c2ccncc2)ccc1=O,36.1
17,Cn1ncc2c1NC(=O)CC2c1c(F)cccc1Cl (stereo unspecified),2.46
18,COc1ccc(C2CC(=O)Nc3nc(N4CCOCC4)sc32)cc1 (stereo unspecified),82.2
19,CS(=O)(=O)N1C[C@@H]2COC[C@@H](CC(=O)N3CCCCO3)[C@@H]2C1,-2.78

# — ChEMBL document CHEMBL3988442, “University of Dundee, Small-Polar-MMV Screening Library” (2021)
